# From publication PMC4336329 (PLoS ONE, 2015)
# About 14,000 (4.5%) of roughly 310,000 compounds showed an effect of 50% or more. The effect is printed as a negative number. What follows is part of a selection rich in strong results, with near analogues and random picks from the rest.
# Molecular target: human ether-à-go-go-related gene (hERG) potassium channel (human, UniProt Q12809)
# Test: primary screen, population patch clamp on CHO cells stably expressing hERG; higher = less effect of the substance
# 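Further: peak tail current of the secondary pulse compared with the same well before compound.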
# Sequence of human ether-à-go-go-related gene (hERG) potassium channel (Q12809 whole entry, looked up): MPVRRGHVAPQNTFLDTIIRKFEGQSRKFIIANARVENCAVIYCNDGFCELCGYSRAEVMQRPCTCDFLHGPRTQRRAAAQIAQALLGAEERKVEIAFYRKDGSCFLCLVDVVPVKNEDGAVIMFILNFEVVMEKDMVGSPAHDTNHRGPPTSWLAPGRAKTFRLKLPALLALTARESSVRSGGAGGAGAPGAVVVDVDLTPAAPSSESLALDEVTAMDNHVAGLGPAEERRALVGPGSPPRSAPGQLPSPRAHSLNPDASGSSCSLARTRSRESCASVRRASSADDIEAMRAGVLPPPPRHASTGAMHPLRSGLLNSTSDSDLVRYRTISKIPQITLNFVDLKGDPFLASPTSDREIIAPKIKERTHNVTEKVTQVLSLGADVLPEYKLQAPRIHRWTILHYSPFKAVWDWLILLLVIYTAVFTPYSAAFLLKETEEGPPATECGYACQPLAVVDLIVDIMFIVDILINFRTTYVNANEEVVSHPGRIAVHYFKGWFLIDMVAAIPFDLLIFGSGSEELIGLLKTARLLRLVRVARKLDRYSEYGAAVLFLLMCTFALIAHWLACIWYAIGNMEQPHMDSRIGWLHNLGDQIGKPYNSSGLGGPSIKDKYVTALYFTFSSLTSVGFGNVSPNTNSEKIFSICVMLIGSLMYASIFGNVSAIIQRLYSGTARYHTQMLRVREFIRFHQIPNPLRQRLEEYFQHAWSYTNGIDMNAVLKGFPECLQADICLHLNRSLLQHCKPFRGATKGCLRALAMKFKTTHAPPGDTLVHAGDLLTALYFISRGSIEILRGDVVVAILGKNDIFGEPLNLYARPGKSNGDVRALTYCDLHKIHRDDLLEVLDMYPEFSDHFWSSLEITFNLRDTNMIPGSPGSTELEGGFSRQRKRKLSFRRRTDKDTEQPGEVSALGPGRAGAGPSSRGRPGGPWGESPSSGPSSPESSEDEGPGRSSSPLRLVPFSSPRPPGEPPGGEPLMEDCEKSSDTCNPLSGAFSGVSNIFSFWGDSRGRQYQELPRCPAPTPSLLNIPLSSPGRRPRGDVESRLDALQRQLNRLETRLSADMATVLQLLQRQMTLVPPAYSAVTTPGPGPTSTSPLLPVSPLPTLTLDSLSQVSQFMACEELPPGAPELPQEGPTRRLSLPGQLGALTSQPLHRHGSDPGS
row,Structure (SMILES),"hERG current change (%, negative = inhibition) at 10uM [%]"
1,CCCCC(=O)N1CCN(c2nc3ccc(Cl)cc3s2)CC1,-71.1
2,COCCNC(=O)C(c1ccc(F)cc1)N(C(=O)CCC(=O)Nc1nccs1)c1ccc(C)cc1 (centres unmarked),-14.1
3,COc1ccccc1C(=O)NC(=O)COC(=O)c1ccc(Cl)cc1[N+](=O)[O-],21.6
4,Cc1ccc2[nH]c(=O)c(CN(Cc3ccccc3)Cc3nnnn3C3CCCC3)cc2c1,-6.83
5,CC(=O)Cc1c(C(=O)O)c(C)nn1-c1ccccc1,21.5
6,O=[N+]([O-])c1cccc(N(CC2CO2)S(=O)(=O)c2ccccc2)c1 (centres unmarked),-5.4
7,COc1cccc(C2CC(c3ccc(Br)cc3)=NN2C(=O)c2ccncc2)c1OC (centres unmarked),-29.7
8,COc1cccc(OCc2cc(C(=O)N3CCN(c4ccccc4OC)CC3)no2)c1,6.19
9,CCOc1ccc(NC(=O)CSc2nnc(CCNC(=O)c3ccc(OC)cc3)n2CC)cc1,-26.7
10,C#CC[N+]1(CC#Cc2ccc(C)cc2)CCCCC1.[Br-],4.84
11,O=C1NC(=S)NC(=O)C12C(c1ccc(F)cc1)NC(=S)NC2c1ccc(F)cc1 (centres unmarked),-4.14
12,CCCCN1CCN=C1Nc1ccccc1,15.2
13,Cc1ccc(S(=O)(=O)CC(=O)Nc2nc(-c3ccccc3)cs2)cc1,-38
14,CCCN(CC(=O)Nc1ccccc1C)C(=O)Cc1n[nH]c(=O)c2ccccc12,-10.2
15,O=C(CCSc1nc(-c2ccco2)cc(C(F)(F)F)n1)NCc1ccccn1,-22.5
16,Cc1cc(C)cc(NC(=S)NCC2CCN(C(C)c3ccccc3)C2)c1 (centres unmarked),-63.3
17,Cc1ccc(NS(=O)(=O)c2ccc(C(=O)N3CCC3)cc2)cc1,15.7
18,COc1ccc2c(c1)[nH]c1c(C)nccc12.Cl,-28
19,O=c1[nH]nc(CNc2ccc(O)cc2)c2ccccc12,-6.61
20,CCCCNC(=S)Nc1ccc2nc(N3CCN(CC)CC3)cc(C)c2c1,-44.6
21,CCOCCCNC(=O)CN1C(=O)/C(=C/c2ccccc2C)Sc2ccccc21,-8.45
22,Fc1ccc(CN2CCN(C(c3ccccc3)c3ccccc3)CC2)cc1.O=C(O)C(=O)O,15
23,CCCCCn1c(SCC(=O)CC(=O)OCC)nc2cc(C(=O)N3CCC(C(N)=O)CC3)ccc2c1=O,-17.7

row,Structure (SMILES),"hERG current change (%, negative = inhibition) at 10uM [%]"
1,CCCn1nc(C(=O)NC2CC2)c2ccccc2c1=O,-19.8
2,COC(=O)c1ccccc1NC(=O)CN1CCC(NC(=O)c2ccccc2C)CC1,-39.9
3,CCOC(=O)c1c(C)nc2ccccc2c1-c1ccccc1.Cl,-30.8
4,CC(Cl)C(=O)NNC(=O)CNS(=O)(=O)c1ccccc1 (centres unmarked),-0.478
5,COc1ccc(C2CC(=O)C(C=NCCN3CCN(C(=S)Nc4ccccc4)CC3)=C(O)C2)cc1OC (centres unmarked),-20.1
6,Cc1ccc(C(=O)Nc2cccc(C(F)(F)F)c2)cc1Nc1ncnc2nc[nH]c12,-60.2
7,O=C(COc1ncnc2ccccc12)NCCc1ccc(F)cc1,-6.11
8,COC(=O)C1=C(C)NC(C)=C(C(=O)O[C@@H]2CCCN(Cc3ccccc3)C2)[C@@H]1c1cccc([N+](=O)[O-])c1.Cl,9.68
9,CCN(CC)CCn1c(=S)[nH]c2cc(C(=O)NCc3ccccc3Cl)ccc2c1=O,-76.1
10,O=C(C1CCCN(S(=O)(=O)c2ccc(Br)s2)C1)N1CCN(c2ccccc2)CC1 (centres unmarked),-63.8
11,O=C(O)CCNc1nc(C(F)(F)F)nc2ccccc12,18.2
12,CN(C)c1ccc(C(=O)N2CCCC(N3CCN(Cc4ccc5c(c4)OCO5)CC3)C2)cc1 (centres unmarked),-82.3
13,O=C1C=C(Nc2ccccc2)CC(c2ccccc2)C1 (centres unmarked),9.51
14,Cc1occc1C(=O)N1CCN(C(=O)C2CCCO2)CC1 (centres unmarked),-12.2
15,CN1CCN(C(=O)c2ccccc2N(Cc2ccccc2)S(=O)(=O)c2ccccc2)CC1,-8.4
16,COc1ccc(-c2cc(C#N)nc(N3CCN(C)CC3)n2)cc1,-42.5
17,CC(C)C(=O)Nc1nc(-c2ccc([N+](=O)[O-])cc2)cs1,7.04
18,Cc1ccccc1C(=O)NC1CCN(Cc2nnnn2Cc2ccc(F)cc2)CC1,-40.9
19,Cc1ccc(C(=O)OCCOc2cccc(Cl)c2)cc1S(=O)(=O)N1CCOCC1,-12.2
20,Cc1ccc2nc(CSc3nnc(Cc4cccs4)n3C3CCCCC3)cc(=O)n2c1,-15.6
21,O=c1[nH]c(O)c(C=NC2CCN(Cc3ccccc3)CC2)c(=O)[nH]1,-31.6
22,Nc1nc2c(Cl)ccc(Cl)c2s1,10.7
23,O=C(CN(C(=O)c1csnn1)c1cccc(Cl)c1)NC1CCCC1,-2.38

row,Structure (SMILES),"hERG current change (%, negative = inhibition) at 10uM [%]"
1,CC(C)(C)NC(=O)COC(=O)c1ccccc1NC(=O)c1ccco1,-7.06
2,O=C(CN1CCSCC1)N/N=C/c1ccc(F)cc1F,-6.43
3,N#CCC(=O)Nc1ccc(C(=O)OCC(=O)c2ccc3c(c2)OCCO3)cc1,10.5
4,CN1CCN(C2Cc3ccccc3Sc3ccc(Cl)cc32)CC1.O=C([O-])/C=C\C(=O)[O-] (centres unmarked),-65.9
5,C=CCc1ccc(OCC(O)CN2CCN(Cc3ccc(Cl)cc3)CC2)c(OC)c1.Cl (centres unmarked),-75.7
6,Cc1ccc(C(=O)NCC2CCCO2)o1 (centres unmarked),7.49
7,Cn1c(=O)c2c([nH]c(=S)n2CCCc2ccccc2)n(C)c1=O,15.5
8,Cc1nc(SCC(=O)NC2CCCC2)c2c(C)c(C)sc2n1,-4.48
9,CCOC(=O)c1ccccc1NC(=O)c1ccccc1NS(C)(=O)=O,-0.0503
10,COc1ccc(C2=NC(=O)/C(=C\c3cc(OC)c(OC)c(OC)c3)O2)cc1,8.26
11,OC1(c2ccc3c(c2)OCO3)CCN(Cc2ccc(F)cc2)CC1,-51.4
12,COc1cc(OC)c(-c2nc3cnccc3n2C)cc1OC,6.5
13,Cc1cccc(N(CC(=O)NC2CCCCC2)C(=O)c2ccc(C)s2)c1,-24.7
14,c1ccc2c(NCCCN3CCOCC3)c3ccccc3nc2c1,-66.6
15,O=C(OCC1OC(n2ncc(=O)[nH]c2=O)C(OC(=O)c2ccccc2)C1OC(=O)c1ccccc1)c1ccccc1 (centres unmarked),14.6
16,CN(Cc1cccc2cnccc12)C(=O)CCc1nnc(CCc2ccccc2)o1,-44.7
17,CNC(=O)c1nnc(Cc2ccc(F)cc2)o1,9.51
18,CC(C)c1ccc(S(=O)(=O)c2cn(Cc3ccc(F)cc3)c3cc4c(cc3c2=O)OCO4)cc1,-1
19,O=C(CN1CCCCCC1)N/N=C/c1ccc(Cl)c(Cl)c1,-60
20,Cc1cccc(N2CCc3c2nc2ccccc2c3N)c1.Cl,-61.9
21,Cn1cccc1-c1nc2ccccc2n1C,-1.23
22,CC1Cc2nc(SCC(=O)Nc3nccs3)n(Cc3ccccc3)c(=O)c2S1 (centres unmarked),2.84
23,O=C(NCCN1CCOCC1)c1ccc(CSc2nc3ccncc3n2Cc2ccc(F)cc2)cc1,-8.35

row,Structure (SMILES),"hERG current change (%, negative = inhibition) at 10uM [%]"
1,CCCCCCCNC(=O)C1(CC2CC(c3cccc(Br)c3)=NO2)CCN(C(=O)c2cc(OCC)c(OCC)c(OCC)c2)CC1 (centres unmarked),4.79
2,CN1CCN(C(=O)c2ccc3nc(-c4ccccc4)c(-c4ccccc4)nc3c2)CC1,6.03
3,CCCc1ncc(CN2CCC(C(=O)Nc3cccc(-c4cscn4)c3)CC2)cn1,-34.9
4,COc1ccc(NC(C)=O)cc1NC(C)C(=O)Nc1cc(C(F)(F)F)ccc1N1CCOCC1 (centres unmarked),-60.1
5,COC(=O)CNC(c1ccccc1)c1cc(Br)ccc1NC(=O)CCN1CCOCC1 (centres unmarked),-31.7
6,CCOP(=O)(OCC)/C(C#N)=C/c1ccc(Br)cc1,-13.5
7,CCCNC(=O)c1cccc(S(=O)(=O)N2CC3(C)CC2CC(C)(C)C3)c1 (centres unmarked),-57.6
8,Cc1ccc(C(=O)C2CCN(CC(=O)N3CCN(c4ccc(F)cc4)CC3)CC2)cc1,-73.7
9,Cc1ccc(OCCCNC2CCCC2)cc1,-0.454
10,COc1ccc2[nH]c3c(c2c1)CCNC3C.Cl (centres unmarked),14.7
11,CCSc1nnc(NC(=O)CCNS(=O)(=O)c2cc(Br)cnc2N)s1,0.00778
12,S=c1[nH]c2ccccc2n2c(=S)[nH]nc12,5.26
13,CC1(c2ccccc2)NC(=O)N(CC(=O)Nc2cc(S(=O)(=O)N3CCOCC3)ccc2Cl)C1=O (centres unmarked),-7.82
14,O=C(NCCc1ccccc1)C1CCN(C(=O)c2ccc([N+](=O)[O-])cc2)CC1,-63.2
15,Cc1ccc(C(=O)N/C(=C\c2ccccc2)C(=O)NCc2ccncc2)cc1,-71.2
16,O=C1c2ccccc2C(=O)c2c1cccc2N1CCN(CCO)CC1,-69.7
17,COC(=O)[C@@H]1[C@H]2C[C@H]3c4[nH]c5ccccc5c4CCN3C[C@@H]2CC[C@@H]1O,-57.5
18,COC(/C=C/Nc1ccc(OC)cc1)=C(C#N)C#N,-59.9
19,COC(=O)c1ccc(CNC(=O)COC(=O)C2CC3C=CC2C3)cc1 (centres unmarked),11.2
20,O=C(CN1CCN(S(=O)(=O)c2ccccc2)CC1)Nc1ccc(Cl)c(Cl)c1,-16
